Data as given in ChEMBL document CHEMBL1157539, “Thousands of chemical starting points for antimalarial lead identification” (Nature, 2010).

System: Plasmodium falciparum
Assay: GSK_TCMDC: Inhibition of Plasmodium falciparum 3D7 in whole red blood cells, using parasite LDH activity as an index of growth. Test compounds present at 2uM
Type: functional

SMILES	Inhibition [%]
Fc1ccc(C=NN=c2cc[nH]c3ccc(C(F)(F)F)cc23)cc1	90
COc1ccc2nccc([C@@H](O)CN3CCC(NC(=O)C(c4ccsc4)N4CCN(c5ccccc5OC)CC4)CC3)c2c1 (stereo not given in full)	95
CCCC(C)Nc1nc(C)cc(N[C@@H](CC(C)C)C(=O)NCCc2ccccc2)n1.O=C(O)C(F)(F)F (stereo not given in full)	96
O=C(O)C(F)(F)F.Oc1ccc(CCCNc2nc(NCc3cccc4ccccc34)nc(N3CCCNCC3)n2)cc1	96
O=C1C(C2CCC(c3ccc(Cl)cc3)CC2)=C2OCC3COC2(O3)c2ccccc21 (stereo not given)	98
Cc1ccc2nc3c(cc(C(=O)NCCc4ccccc4)c(=N)n3CCCOC(C)C)c(=O)n2c1	96
CN(C)CCOC(=O)C1(O)CCC2CC1C2(C)C.Cl (stereo not given)	95
CCCCCc1ccc(NC(=O)Nc2ccc(Cn3ncc(N4CCCNCC4)c(Cl)c3=O)cc2)cc1.O=C(O)C(F)(F)F	87
CCCCCN1CCCC(NS(=O)(=O)c2ccc(C(=O)Nc3cccc(C(F)(F)F)c3)cc2)C1.O=C(O)C(F)(F)F (stereo not given)	97
Nc1nc(N)c2c(ccc3c2ccn3Cc2ccc(-c3ccccc3)cc2)n1	98
CN(C)CCN(C)Cc1ccc(-c2ccc(NC(=O)c3cccc(Cl)c3)cc2)cc1.O=C(O)C(F)(F)F	94
Cl.O=C(Nc1ccc2c(c1)CCNCC2)c1ccc(-c2ccc(Cl)cc2)cc1	96
COc1ccccc1C1CCN(C2CCC(NC(=O)c3cc4cc(C(C)C)ccc4[nH]3)CC2)CC1 (stereo not given)	100
COc1ccc(-c2cn3c(C(=O)Nc4ccccc4Cl)c(-c4ccccc4)c4c3n2CCCC4)cc1	100
Cc1cnc(NCC2CCCCC2)nc1N[C@@H](CO)C(=O)Nc1ccccc1.O=C(O)C(F)(F)F	83
NCc1cccc(-c2ccc3ccnc(N)c3c2)c1	100
O=[N+]([O-])c1ccc(/C=N/Nc2cc(-c3ccccc3)nc3ccccc23)o1	93
CC(C)CCC[C@@H]([C@@H](CC1CCCCC1)C(=O)N[C@@H](CCCCNC(=O)OCc1ccccc1)C(=O)Nc1nccs1)N(O)C=O	98
CCN1CCN(c2cc(C)c3cc(NC(=O)C=Cc4cccc(OC)c4OC)ccc3n2)CC1	99
CCN(CCCN1CCCC1)c1cc(C)nc(Nc2ccc(Cl)cc2)n1.O=C(O)C(=O)O	100

SMILES	Inhibition [%]
C=CCOC(=O)N1CCC(CNCc2cccc(-c3cccc(-c4nc5ccccc5[nH]4)c3)c2)C1.O=C(O)C(F)(F)F (stereo not given)	100
Cc1c(CNCCCNc2nc3ccccc3[nH]2)sc(C(F)F)c1Br.Cl	100
O=C(O)C(F)(F)F.O=S(=O)(NCCN1CCCC1)c1ccc(-c2cccc(CNC3Cc4ccccc4C3)c2)cc1	99
O=C(Nc1ccc(Cl)cc1)c1cc(Cl)cc2nc(C(F)(F)F)[nH]c12	100
O=C(Nc1ccc(-n2ccc(C(F)(F)F)n2)cc1)c1cccs1	89
Clc1ccc(CNC2CCN(CC3CCCCC3)CC2)cc1.O=C(O)C(F)(F)F	92
NC1CCCN(Cc2ccc(-c3cccc(-c4nc5cc(F)ccc5[nH]4)c3)cc2)C1.O=C(O)C(F)(F)F (stereo not given)	100
CC(=O)Nc1ccc(Nc2cc(C)nc(Nc3ccc(NC(C)=O)cc3)n2)cc1	99
CCCNCc1ccc(-c2ccc(CN(CCOC)C(=O)c3ccccc3)cc2)nc1.O=C(O)C(F)(F)F	94
Cc1ccc(C(NC(=O)C2CCCCC2)c2ccc3cccnc3c2O)cc1 (stereo not given)	91
O=C(Nc1ccc(CCNCCCc2ccccc2)cc1)Nc1ccc(Cl)c(Cl)c1	100
O=C(Cc1ccccc1)NC(c1ccco1)c1cc(Cl)c2cccnc2c1O (stereo not given)	89
CCCNCc1ccc(-c2ccc(CN(CCOC)C(=O)c3ccco3)cc2)nc1.O=C(O)C(F)(F)F	91
O=C(NC1CCCCC1)N(Cc1cccc(-c2cccc(CNC3CCCC3)c2)c1)C1CCN(Cc2ccccc2)CC1.O=C(O)C(F)(F)F	96
CN1CCCN(Cc2cccc(-c3cccc(NC(=O)c4ccc(Cl)cc4)c3)c2)CC1.O=C(O)C(F)(F)F	100
O=C(COc1ccc(Cl)c(Cl)c1)NCCCCCN1CCCN(C(=O)Nc2ccc(Cl)c(Cl)c2)CC1.O=C(O)C(F)(F)F	93
Cc1ccc(C)c(Cn2ccc3nc(N)nc(N)c32)c1	97
COc1ccc(O)c(C(=O)NCCc2ccc(OC)c(-c3ccc(C(C)(C)C)cc3)c2)c1	88
c1ccc(COc2ccccc2COc2ccccc2-c2ccc3cccnc3n2)cc1	87
COc1ccccc1CNc1nc(Nc2ccccc2C)nc2ccccc12	100

System: Plasmodium falciparum
Assay: GSK_TCMDC: Inhibition of Plasmodium falciparum Dd2 in whole red blood cells, using parasite LDH activity as an index of growth. Test compounds present at 2uM
Type: functional

SMILES	Inhibition [%]
Fc1ccc(C=NN=c2cc[nH]c3ccc(C(F)(F)F)cc23)cc1	6
COc1ccc2nccc([C@@H](O)CN3CCC(NC(=O)C(c4ccsc4)N4CCN(c5ccccc5OC)CC4)CC3)c2c1 (stereo not given in full)	50
CCCC(C)Nc1nc(C)cc(N[C@@H](CC(C)C)C(=O)NCCc2ccccc2)n1.O=C(O)C(F)(F)F (stereo not given in full)	51
O=C(O)C(F)(F)F.Oc1ccc(CCCNc2nc(NCc3cccc4ccccc34)nc(N3CCCNCC3)n2)cc1	62
O=C1C(C2CCC(c3ccc(Cl)cc3)CC2)=C2OCC3COC2(O3)c2ccccc21 (stereo not given)	97
Cc1ccc2nc3c(cc(C(=O)NCCc4ccccc4)c(=N)n3CCCOC(C)C)c(=O)n2c1	12
CN(C)CCOC(=O)C1(O)CCC2CC1C2(C)C.Cl (stereo not given)	0
CCCCCc1ccc(NC(=O)Nc2ccc(Cn3ncc(N4CCCNCC4)c(Cl)c3=O)cc2)cc1.O=C(O)C(F)(F)F	23
CCCCCN1CCCC(NS(=O)(=O)c2ccc(C(=O)Nc3cccc(C(F)(F)F)c3)cc2)C1.O=C(O)C(F)(F)F (stereo not given)	3
Nc1nc(N)c2c(ccc3c2ccn3Cc2ccc(-c3ccccc3)cc2)n1	93
CN(C)CCN(C)Cc1ccc(-c2ccc(NC(=O)c3cccc(Cl)c3)cc2)cc1.O=C(O)C(F)(F)F	54
Cl.O=C(Nc1ccc2c(c1)CCNCC2)c1ccc(-c2ccc(Cl)cc2)cc1	38
COc1ccccc1C1CCN(C2CCC(NC(=O)c3cc4cc(C(C)C)ccc4[nH]3)CC2)CC1 (stereo not given)	98
COc1ccc(-c2cn3c(C(=O)Nc4ccccc4Cl)c(-c4ccccc4)c4c3n2CCCC4)cc1	1
Cc1cnc(NCC2CCCCC2)nc1N[C@@H](CO)C(=O)Nc1ccccc1.O=C(O)C(F)(F)F	56
NCc1cccc(-c2ccc3ccnc(N)c3c2)c1	96
O=[N+]([O-])c1ccc(/C=N/Nc2cc(-c3ccccc3)nc3ccccc23)o1	49
CC(C)CCC[C@@H]([C@@H](CC1CCCCC1)C(=O)N[C@@H](CCCCNC(=O)OCc1ccccc1)C(=O)Nc1nccs1)N(O)C=O	90
CCN1CCN(c2cc(C)c3cc(NC(=O)C=Cc4cccc(OC)c4OC)ccc3n2)CC1	38
CCN(CCCN1CCCC1)c1cc(C)nc(Nc2ccc(Cl)cc2)n1.O=C(O)C(=O)O	12

SMILES	Inhibition [%]
C=CCOC(=O)N1CCC(CNCc2cccc(-c3cccc(-c4nc5ccccc5[nH]4)c3)c2)C1.O=C(O)C(F)(F)F (stereo not given)	46
Cc1c(CNCCCNc2nc3ccccc3[nH]2)sc(C(F)F)c1Br.Cl	5
O=C(O)C(F)(F)F.O=S(=O)(NCCN1CCCC1)c1ccc(-c2cccc(CNC3Cc4ccccc4C3)c2)cc1	57
O=C(Nc1ccc(Cl)cc1)c1cc(Cl)cc2nc(C(F)(F)F)[nH]c12	100
O=C(Nc1ccc(-n2ccc(C(F)(F)F)n2)cc1)c1cccs1	67
Clc1ccc(CNC2CCN(CC3CCCCC3)CC2)cc1.O=C(O)C(F)(F)F	15
NC1CCCN(Cc2ccc(-c3cccc(-c4nc5cc(F)ccc5[nH]4)c3)cc2)C1.O=C(O)C(F)(F)F (stereo not given)	75
CC(=O)Nc1ccc(Nc2cc(C)nc(Nc3ccc(NC(C)=O)cc3)n2)cc1	65
CCCNCc1ccc(-c2ccc(CN(CCOC)C(=O)c3ccccc3)cc2)nc1.O=C(O)C(F)(F)F	25
Cc1ccc(C(NC(=O)C2CCCCC2)c2ccc3cccnc3c2O)cc1 (stereo not given)	59
O=C(Nc1ccc(CCNCCCc2ccccc2)cc1)Nc1ccc(Cl)c(Cl)c1	99
O=C(Cc1ccccc1)NC(c1ccco1)c1cc(Cl)c2cccnc2c1O (stereo not given)	93
CCCNCc1ccc(-c2ccc(CN(CCOC)C(=O)c3ccco3)cc2)nc1.O=C(O)C(F)(F)F	21
O=C(NC1CCCCC1)N(Cc1cccc(-c2cccc(CNC3CCCC3)c2)c1)C1CCN(Cc2ccccc2)CC1.O=C(O)C(F)(F)F	90
CN1CCCN(Cc2cccc(-c3cccc(NC(=O)c4ccc(Cl)cc4)c3)c2)CC1.O=C(O)C(F)(F)F	44
O=C(COc1ccc(Cl)c(Cl)c1)NCCCCCN1CCCN(C(=O)Nc2ccc(Cl)c(Cl)c2)CC1.O=C(O)C(F)(F)F	7
Cc1ccc(C)c(Cn2ccc3nc(N)nc(N)c32)c1	3
COc1ccc(O)c(C(=O)NCCc2ccc(OC)c(-c3ccc(C(C)(C)C)cc3)c2)c1	91
c1ccc(COc2ccccc2COc2ccccc2-c2ccc3cccnc3n2)cc1	95
COc1ccccc1CNc1nc(Nc2ccccc2C)nc2ccccc12	67
